An excerpt weighted towards active compounds, which were near 19% of everything screened.
Gal4-VP16 FLuc: Gal4-VP16 reporter inhibition counter-screen | Drosophila S2 Gal4-VP16 UAS-luciferase, luminescence, 20 h | 3.5% of 310,000 active | Potency, µM (series often up to 53.6 µM), for inactives: at the highest dose activity, negative = inhibition, hits mostly inhibitors;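 note: Gal4-VP16 expression switched on by copper sulfate through the metallothionein promoter; nearly all actives have a fitted effect of over 50% in size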
TDP1 cell noCPT: qHTS for Inhibitors of human tyrosyl-DNA phosphodiesterase 1 (TDP1): qHTS in cells in absence of CPT | Potency, µM (series often up to 46.2 µM), without a hit: top-dose activity change, negative = growth inhibition, most hits filed as inhibitors | 15% of 420,000 active | DT40 Tdp1-/- hTDP1 cells, no CPT, ATP luminescence, 48 h | AID 686978, 2013; note: nearly all actives have a fitted effect of over 55% in size
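Seeded 400 DT40-hTDP1 cells/well (vehicle DMSO, no 20 nM CPT); pinned compounds; ≥48 hr at 37 °C; CellTiter-Glo luminescence as viability measure.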
TDP1 cell CPT: DT40-hTDP1 cell growth loss with CPT; Potency, µM (top dose mostly 46.2 µM), without a hit: top-dose activity change, negative = growth inhibition, usual class: inhibitors; chicken DT40 Tdp1-/-;hTDP1 cells + 20 nM CPT, ATP luminescence, 48 h; 12% of 420,000 active; AID 686979; note: nearly all actives have a fitted effect of over 55% in size
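Chicken DT40 Tdp1-/- cells complemented with human TDP1, 400 cells/well, exposed to compounds plus 20 nM camptothecin for at least 48 h at 37 C; viability read as ATP content by CellTiter-Glo luminescence.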
TDP1 inh: blocks human tyrosyl-DNA phosphodiesterase 1. Q9NUW8. 0.28% of 350,000 active. AID 485290. Potency, µM (series often up to 130 µM), without a hit: at the highest dose activity change, negative = inhibition, hits mostly inhibitors. recombinant TDP1, AlphaScreen DNA substrate cleavage; note: nearly all actives have a fitted effect of over 40% in size
Target sequence (Q9NUW8 whole entry, looked up): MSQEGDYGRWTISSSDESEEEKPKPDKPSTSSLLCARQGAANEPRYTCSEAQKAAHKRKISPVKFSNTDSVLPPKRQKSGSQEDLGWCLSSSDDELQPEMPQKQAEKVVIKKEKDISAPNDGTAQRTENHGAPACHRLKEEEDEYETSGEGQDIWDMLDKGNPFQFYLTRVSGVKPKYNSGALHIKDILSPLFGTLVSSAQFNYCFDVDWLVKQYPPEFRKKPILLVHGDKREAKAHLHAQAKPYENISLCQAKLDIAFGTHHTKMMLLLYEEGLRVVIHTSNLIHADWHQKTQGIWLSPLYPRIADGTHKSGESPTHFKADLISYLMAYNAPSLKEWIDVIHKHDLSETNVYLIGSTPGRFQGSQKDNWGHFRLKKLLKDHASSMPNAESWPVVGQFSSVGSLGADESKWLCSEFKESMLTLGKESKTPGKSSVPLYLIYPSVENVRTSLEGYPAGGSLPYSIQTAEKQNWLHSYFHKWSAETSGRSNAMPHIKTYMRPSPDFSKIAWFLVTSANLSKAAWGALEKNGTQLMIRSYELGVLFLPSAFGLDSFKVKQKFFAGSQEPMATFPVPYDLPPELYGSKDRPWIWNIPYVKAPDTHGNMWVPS
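Recombinant E. coli-expressed Tdp1 (1 nM) preincubated with compound 15 min at RT, then 5'-biotin/3'-phosphotyrosine-FITC DNA substrate (15 nM) added for 5 min. AlphaScreen beads (10 ug/ml) added, 10 min RT; tyrosine-FITC cleavage read as signal loss.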
RORgamma inh: ROR gamma (mouse) transcription inhibition. P51450. 5.4% of 310,000 active. Drosophila S2 Gal4-RORgamma UAS-luciferase reporter, 20 h. AID 2551. Potency, µM (doses to about 53.6 µM), for inactives: at the top dose activity change, negative = inhibition, hits mostly inhibitors; note: nearly all actives have a fitted effect of over 60% in size
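Drosophila Schneider cells stably carrying a metallothionein-driven Gal4 DBD–ROR gamma fusion and a UAS-Photinus luciferase reporter were exposed to compound for 1 hr, then induced with copper sulfate (700 uM final) for 20 hr at ambient temperature before luminescence reading.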
Active calls of the source: *; ? = inconclusive; · = no result shown; [ ] = dose if it differs, or a comment. Calls come from the whole dose curve; as a rule, active = well fitted curve in the direction sought with a large enough effect; inconclusive = small, poorly fitted or top-dose-only effect, or another doubt; inactive = no such curve, though single readings can be large; an effect the other way counts as inactive or inconclusive. % is set by controls: 0 for no effect and ±100 for the full control effect; potency is the fitted concentration of half-maximal effect.

SMILES | Gal4-VP16 FLuc | TDP1 cell noCPT | TDP1 cell CPT | TDP1 inh | RORgamma inh
COC1(NS(=O)(=O)c2ccc(Br)cc2)C(C)=CC(=O)C=C1C | 0.9% | ? | 13µM* | -2.5% | 2.1%
Cn1nccc1C(=O)Nc1ccc(S(=O)(=O)N2CCCC2)cc1 | -7.7% | -8.4% | -2.1% | 0.6% | 3.2%
Cc1ccc(C(=O)NC(=S)NCc2ccccc2)cc1 | 12.6µM* | -4.1% | -28.4% | · | 10µM*
NCCCC[C@H]1CNC(=S)N1CC1CCCCC1 | 3.6% | ? | ? | 3.8% | -7.0%
Cc1ccccc1NC(=O)c1c(C)oc2ccc(O)c(CN3CCOCC3)c12 | · | 23.1µM* | 20.6µM* | -6.1% | ·
COC(=O)c1ccc(COC(=O)C(NC(=O)Cc2ccccc2)C(C)C)cc1 (stereo not given) | · | 16.4µM* | -27.3% | -19.9% | ·
CN(Cc1ccc(F)cc1)C(=O)c1cccc(S(=O)(=O)N2CCN(c3ccc(F)cc3)CC2)c1 | · | 14.6µM* | 16.4µM* | -2.6%[0.505 µM] | ·
CCOC(=O)CNNC(=O)Nc1ccc(Cl)c(Cl)c1 | 4.0% | -17.1% | -9.4% | 1.3% | 19.1%
Cc1ccc(N2CCN(C(=O)c3ccccc3Br)CC2)c(C)c1 | -9.7% | 25.9µM* | ? | 1.0% | 5.2%
O=C(NN1C(=O)/C(=C/c2cccc(O)c2)SC1=S)c1ccccc1O | 2.2% | -7.1% | 0.9% | 4.8% | -2.9%
O=C(Nc1nc(-c2cccnc2)cs1)c1ccc([N+](=O)[O-])cc1 | -4.6% | -27.9% | ? | 2.6% | 8.7%
COc1ccc(CN(C)C(=O)c2ccccc2Sc2ccccc2C#N)c(OC)c1 | -0.2% | 23.1µM* | 23.1µM* | 2.1% | 22.6%
COc1cc(NC(=O)c2nnn(Cc3ccc(SC)cc3)c2N)cc(OC)c1 | 15.8% | 29.1µM* | 18.4µM* | 6.9% | 26.9%
COc1cc(OC)c(C(=O)Oc2ccc3c(c2)OCO3)cc1OC | -5.5% | -9.4% | -20.9% | 5.3% | ?
C[C@@H]1CC[C@H]2C(=O)NC[C@@H](O)CN2[C@@H]1c1ccc(Br)cc1 | 0.1%[10 µM] | · | · | 1.6%[21 µM] | 8.9%[10 µM]
O=C(CSc1nnc(NC2CCCCC2)s1)NCc1ccco1 | -0.7% | ? | 14.2% | 2.7% | 19.0%
CC(C)C(=O)Nc1cccc(C(=O)NCc2ccc3c(c2)OCO3)c1 | 0.3% | -17.7% | -7.8% | 0.2% | -12.5%
CN(Cc1cc2ccccc2[nH]c1=O)C(=O)c1cccs1 | 10.8% | -32.3% | 4.7% | -1.1% | 13.6%
CCCCc1ccc(S(=O)(=O)Nc2cc(C)on2)cc1 | -7.9% | -2.7% | -13.7% | -4.1% | -35.0%
COCCCNC(=O)c1oc2c(c1C)-c1nn(Cc3cccc(Cl)c3)cc1CC2 | · | 18.4µM* | 20.6µM* | 1.3% | ·
Cc1cc(C)cc(NC(=O)C2CCN(S(=O)(=O)c3ccc4c(c3)oc(=O)n4C)CC2)c1 | · | ? | -28.8% | 3.8% | ·
S=C(NCc1ccc2c(c1)OCO2)Nc1ccc(-c2nc3ccccc3[nH]2)cc1 | 24.6% | 18.4µM* | 20.6µM* | 7.1% | ?
Cc1cccc(C)c1-n1nnnc1C(c1ccnc2ccccc12)N1CCN(C(=O)OC(C)(C)C)CC1 (stereo not given) | · | 0.7% | -0.1% | · | ·
CCN(c1ccccc1)S(=O)(=O)c1cccc(C(=O)NCC(c2ccc(F)cc2)N2CCOCC2)c1 (stereo not given) | · | 10.3µM* | 23.1µM* | · | ·
Cc1ccc(Cn2ccc(=O)c(Cc3c(Cl)cccc3Cl)c2C)cc1 | -14.2% | -24.2% | -8.7% | 2.0% | 28.1%
SMILES | Gal4-VP16 FLuc | TDP1 cell noCPT | TDP1 cell CPT | TDP1 inh | RORgamma inh
CCCCN1CCN=C1Nc1ccccc1 | 1.9% | 0.6% | -15.0% | · | -14.4%
COc1ccccc1N1CCN(c2nc(CNC(=O)C3CC34CCCC4)nc3ccccc23)CC1 (stereo not given) | · | 20.6µM* | -13.4%[9.04 µM] | · | ·
CC(C)(O)C(=O)NNC(=S)Nc1cccc(C(F)(F)F)c1 | 0.7% | 8.8% | -21.8% | -2.5% | 2.1%
Cc1ccccc1NNC(N)=S | ? | 23.1µM* | 20.6µM* | -8.8% | ?
Oc1ccc(NCc2cccc(OCc3ccccc3)c2)cc1 | ? | 20.6µM* | 14.6µM* | 8.1% | 11.2µM*
Cn1cccc1Cc1nnc(SCC(=O)NC2CCCCC2)n1-c1ccc(F)cc1 | -3.1% | ? | ? | 11.8% | -8.9%
C/C(=N\NC(=O)c1ccccc1[N+](=O)[O-])c1c(O)cc(C)oc1=O | 6.31µM* | ? | ? | 5.5% | 3.16µM*
Cc1[nH]c2ccccc2c1/C=N/NC(=O)c1cccc(S(=O)(=O)Nc2ccccc2Cl)c1 | 8.1% | -29.9% | -19.8% | 4.2% | -1.1%
CCOC(=O)CSc1nc2ccsc2c(=O)n1C1CCN(C(=O)OCC)CC1 | 10.7% | ? | ? | 1.0% | 42.9%
Clc1ccc(OCc2nn3c(-c4ccco4)nnc3s2)cc1 | 9.0% | 18.4µM* | ? | 4.0% | 0.0%[10 µM]
COc1ccc(Nc2ccc(N3C(=O)CC(C)C3=O)cc2[N+](=O)[O-])cn1 (stereo not given) | 0.8% | -9.4% | 28.1% | 5.3% | 6.6%
Cc1ccc(Sc2ncccc2C(=O)NCc2cc([N+](=O)[O-])ccc2O)c(C)c1 | 7.08µM* | 9.0% | 25.7% | 9.1% | 5.01µM*
Cc1cc[n+]2c3c(cccc13)CCC2 | -16.6% | 18.4µM* | 20.6µM* | 7.1% | 28.5%
NCCCNCCCCNCCCN | -8.8% | ? | 5.0% | 1.2% | 17.3%
O=C(Nc1nnc(-c2ccccn2)o1)c1cccc(Br)c1 | 0.891µM* | ? | 20.6µM* | 5.5% | 0.501µM*
COC(=O)c1ccc(OC(=O)c2ccc(OC)c(OC)c2)c(OC)c1 | 6.9% | -17.3% | -23.7% | 2.0% | 13.6%
COc1ccc(-c2ccc3oc(-c4ccc(OC)cc4)c(C#CCO)c3c2)cc1 | · | ? | 23.1µM* | · | ·
COc1ccc(C2/C=C\CN(S(=O)(=O)c3ccc(C)cc3)C(Cc3ccccc3)C(=O)N2Cc2ccc(F)cc2)cc1 (stereo not given) | -10.6% | · | · | 13.2% | 10µM*
CC(=O)c1cccc(OCc2cc(C(=O)N(C)CCc3ccccn3)no2)c1 | -5.5% | ? | ? | 3.3% | 32.2%
C=CC[C@H]1CC(C)=C[C@H](CC=C)N1 | -5.8% | 0.8% | 13.2% | 2.6% | -13.0%
CC(=O)c1c(C)oc2c1cc(NS(=O)(=O)c1ccc(C(C)(C)C)cc1)c1ccccc12 | · | 20.6µM* | ? | 4.8%[2.28 µM] | ·
Oc1ccc(Nc2ncnc3scc(-c4ccccc4)c23)cc1 | -15.4% | 8.2µM* | ? | 0.0% | 9.5%
Cc1cccc2cc(CN(CCCO)C(=O)Nc3cccc(Cl)c3)c(=O)[nH]c12 | 6.2% | 20.6µM* | 23.1µM* | 2.9% | 19.2%
